# Assay results: the supplement of paper PMC8728848
# The full list was thinned out, with the strongest signals kept by preference.
# Columns and labels:
# Test in all cases: glycan array binding signal (z-score within array); higher = stronger binding
# Details in all cases: glycan notation: IUPAC condensed, linker removed
# [1] = target: Fuc(a1-2)Gal(b1-4)Glc6S
# Method in brief: (§1)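 The Consortium for Functional Glycomics database supplied 3228 glycan arrays, of which those lacking an available protein sequence were dropped. The binding signal, a within-array Z-score, was averaged across arrays of the same protein sequence and across linkers. Negative scores can be read as non-binding.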
# [2] = target: Fuc(a1-2)Gal(b1-4)GlcNAc(b1-3)Gal(b1-4)GlcNAc
# Method in brief: as §1
# [3] = target: Fuc(a1-2)Gal(b1-4)GlcNAc(b1-3)Gal(b1-4)GlcNAc(b1-2)Man(a1-3)[Fuc(a1-2)Gal(b1-4)GlcNAc(b1-3)Gal(b1-4)GlcNAc(b1-2)Man(a1-6)]Man(b1-4)GlcNAc(b1-4)GlcNAc
# Method in brief: as §1
# [4] = target: Fuc(a1-2)Gal(b1-4)GlcNAc(b1-3)Gal(b1-4)GlcNAc(b1-3)Gal(b1-4)GlcNAc
# Method in brief: as §1
# [5] = target: Fuc(a1-2)Gal(b1-4)GlcNAc(b1-3)GalNAc
# Method in brief: as §1
# [6] = target: Fuc(a1-2)Gal(b1-4)GlcNAc(b1-6)GalNAc
# Method in brief: as §1
# [7] = target: Fuc(a1-2)Gal(b1-4)[Fuc(a1-3)]GlcNAc(b1-2)Man(a1-3)[Fuc(a1-2)Gal(b1-4)[Fuc(a1-3)]GlcNAc(b1-2)Man(a1-6)]Man(b1-4)GlcNAc(b1-4)[Fuc(a1-6)]GlcNAc
# Method in brief: as §1
# [8] = target: Fuc(a1-2)Gal(b1-4)[Fuc(a1-3)]GlcNAc(b1-2)[Fuc(a1-2)Gal(b1-4)[Fuc(a1-3)]GlcNAc(b1-4)]Man(a1-3)[Fuc(a1-2)Gal(b1-4)[Fuc(a1-3)]GlcNAc(b1-2)Man(a1-6)]Man(b1-4)GlcNAc(b1-4)GlcNAc
# Method in brief: as §1
# [9] = target: Fuc(a1-2)Gal(b1-4)[Fuc(a1-3)]GlcNAc(b1-3)Gal(b1-4)[Fuc(a1-3)]GlcNAc
# Method in brief: as §1
# [10] = target: Fuc(a1-2)Gal(b1-4)[Fuc(a1-3)]GlcNAc(b1-3)Gal(b1-4)[Fuc(a1-3)]GlcNAc(b1-3)Gal(b1-4)[Fuc(a1-3)]GlcNAc
# Method in brief: as §1
# [11] = target: Fuc(a1-2)[Gal(a1-3)]Gal(b1-3)GalNAc(b1-3)Gal(a1-4)Gal(b1-4)Glc
# Method in brief: as §1
# [12] = target: Fuc(a1-2)[Gal(a1-3)]Gal(b1-3)GlcNAc(b1-2)Man(a1-3)[Fuc(a1-2)[Gal(a1-3)]Gal(b1-3)GlcNAc(b1-2)Man(a1-6)]Man(b1-4)GlcNAc(b1-4)[Fuc(a1-6)]GlcNAc
# Method in brief: as §1
# [13] = target: Fuc(a1-2)[Gal(a1-3)]Gal(b1-4)[Fuc(a1-3)]GlcNAc(b1-3)GalNAc
# Method in brief: as §1
# [14] = target: Fuc(a1-2)[GalNAc(a1-3)]Gal(b1-4)GlcNAc(b1-3)Gal(b1-4)GlcNAc(b1-3)Gal(b1-4)GlcNAc
# Method in brief: as §1
# [15] = target: Fuc(a1-2)[GalNAc(a1-4)]Gal(b1-4)GlcNAc
# Method in brief: as §1
# [16] = target: Fuc(a1-3)[Gal(b1-4)]GlcNAc(b1-3)Gal(b1-4)[Fuc(a1-3)]GlcNAc(b1-3)Gal(b1-4)[Fuc(a1-3)]GlcNAc
# Method in brief: as §1
# [17] = target: Gal(b1-3)GalNAc
# Method in brief: as §1
# [18] = target: Gal(b1-3)GlcNAc(a1-3)Gal(b1-4)GlcNAc
# Method in brief: as §1
# [19] = target: Gal(b1-3)GlcNAc(b1-3)Gal(b1-4)[Fuc(a1-3)]GlcNAc
# Method in brief: as §1
# [20] = target: Gal(b1-3)GlcNAc(b1-3)GalNAc
# Method in brief: as §1
# [21] = target: Gal(b1-3)GlcNAc(b1-6)[Gal(b1-3)]GalNAc
# Method in brief: as §1
# [22] = target: Gal(b1-3)[Fuc(a1-4)]GlcNAc(b1-3)Gal(b1-3)[Fuc(a1-4)]GlcNAc
# Method in brief: as §1
# [23] = target: Gal(b1-3)[Fuc(a1-4)]GlcNAc(b1-3)Gal(b1-4)[Fuc(a1-3)]GlcNAc
# Method in brief: as §1
# [24] = target: Gal(b1-3)[Neu5Ac(a2-6)]GalNAc
# Method in brief: as §1
# [25] = target: Gal(b1-4)GalNAc(b1-3)[Fuc(a1-2)]Gal(b1-4)GlcNAc
# Method in brief: as §1
# [26] = target: Gal(b1-4)Glc
# Method in brief: as §1
# [27] = target: Gal(b1-4)GlcNAc(b1-2)Man
# Method in brief: as §1
# [28] = target: Gal(b1-4)GlcNAc(b1-3)Gal(b1-4)GlcNAc(b1-3)[Gal(b1-4)GlcNAc(b1-3)Gal(b1-4)GlcNAc(b1-6)]GalNAc
# Method in brief: as §1
# [29] = target: Gal(b1-4)GlcNAc(b1-3)Gal(b1-4)[Fuc(a1-3)]GlcNAc(b1-3)Gal(b1-4)[Fuc(a1-3)]GlcNAc
# Method in brief: as §1
# [30] = target: Gal4S(b1-4)GlcNAc
# Method in brief: as §1
# [31] = target: Gal6S(b1-4)GlcNAc
# Method in brief: as §1
# [32] = target: GalNAc(b1-3)Gal
# Method in brief: as §1
# [33] = target: GalNAc3S(b1-4)GlcNAc3S
# Method in brief: as §1
# [34] = target: GlcNAc(a1-4)Gal(b1-4)GlcNAc(b1-3)Gal(b1-4)Glc
# Method in brief: as §1
# [35] = target: GlcNAc(b1-3)Gal(b1-4)GlcNAc(b1-3)Gal(b1-4)GlcNAc
# Method in brief: as §1
# [36] = target: GlcNAc(b1-3)Gal(b1-4)GlcNAc(b1-3)Gal(b1-4)GlcNAc(b1-3)Gal(b1-4)GlcNAc(b1-2)Man(a1-3)[GlcNAc(b1-3)Gal(b1-4)GlcNAc(b1-3)Gal(b1-4)GlcNAc(b1-3)Gal(b1-4)GlcNAc(b1-2)Man(a1-6)]Man(b1-4)GlcNAc(b1-4)GlcNAc
# Method in brief: as §1
# [37] = target: GlcNAc(b1-3)Gal(b1-4)GlcNAc(b1-3)Gal(b1-4)GlcNAc(b1-3)Gal(b1-4)GlcNAc(b1-3)Gal(b1-4)GlcNAc(b1-2)Man(a1-3)[GlcNAc(b1-3)Gal(b1-4)GlcNAc(b1-3)Gal(b1-4)GlcNAc(b1-3)Gal(b1-4)GlcNAc(b1-3)Gal(b1-4)GlcNAc(b1-2)Man(a1-6)]Man(b1-4)GlcNAc(b1-4)[Fuc(a1-6)]GlcNAc
# Method in brief: as §1
# [38] = target: GlcNAc(b1-3)[GlcNAc(b1-6)]Gal(b1-4)GlcNAc
# Method in brief: as §1
# [39] = target: GlcNAc(b1-4)GlcNAc
# Method in brief: as §1
# [40] = target: GlcNAc(b1-4)GlcNAc(b1-4)GlcNAc
# Method in brief: as §1
# [41] = target: GlcNAc(b1-6)GalNAc
# Method in brief: as §1
# [42] = target: Kdn(a2-3)Gal(b1-3)GlcNAc
# Method in brief: as §1
# [43] = target: Man(a1-2)Man(a1-3)[Man(a1-2)Man(a1-6)]Man(a1-6)[Man(a1-2)Man(a1-2)Man(a1-3)]Man
# Method in brief: as §1
# [44] = target: Man(a1-3)[Man(a1-6)]Man(a1-6)[Man(a1-2)Man(a1-3)]Man(b1-4)GlcNAc(b1-4)GlcNAc
# Method in brief: as §1
# [45] = target: Neu5Ac(a2-3)Gal(b1-3)[Fuc(a1-4)]GlcNAc
# Method in brief: as §1
# [46] = target: Neu5Ac(a2-3)Gal(b1-4)GlcNAc(b1-3)Gal(b1-3)GlcNAc
# Method in brief: as §1
# [47] = target: Neu5Ac(a2-3)Gal(b1-4)GlcNAc(b1-3)GalNAc
# Method in brief: as §1
# [48] = target: Neu5Ac(a2-3)Gal(b1-4)GlcNAc(b1-6)[Gal(b1-3)]GalNAc
# Method in brief: as §1
# [49] = target: Neu5Ac9Ac(a2-6)Gal(b1-4)GlcNAc
# Method in brief: as §1
# [50] = target: Neu5Gc(a2-3)Gal(b1-3)[Fuc(a1-4)]GlcNAc
# Method in brief: as §1
# [51] = target: Neu5Gc(a2-6)GalNAc
# Method in brief: as §1
# [52] = target: Neu5Gc(a2-8)Neu5Gc(a2-6)Gal(b1-4)GlcNAc
# Method in brief: as §1
binder,measurement,setting,value
LecB PA7 (Pseudomonas aeruginosa) (protein) MATQGVFTLPANTRFGVTAFANSSATQTVKVLVNNETAATFTGQSTNNAVIGSQVLNSGGGGKVQIQVSVNGRSSDLVSAQVILANELNVALVGSEDSTDNDYNDAVVVINWPLG,glycan array binding signal (z-score),[1],1.89
same,glycan array binding signal (z-score),[2],3.5
same,glycan array binding signal (z-score),[3],10.1
same,glycan array binding signal (z-score),[4],3.71
same,glycan array binding signal (z-score),[5],0.923
same,glycan array binding signal (z-score),[6],0.819
same,glycan array binding signal (z-score),[7],5.18
same,glycan array binding signal (z-score),[8],-0.08
same,glycan array binding signal (z-score),[9],4.93
same,glycan array binding signal (z-score),[10],4.08
same,glycan array binding signal (z-score),[11],-0.43
same,glycan array binding signal (z-score),[12],0.145
same,glycan array binding signal (z-score),[13],0.197
same,glycan array binding signal (z-score),[14],-0.381
same,glycan array binding signal (z-score),[15],1.57
same,glycan array binding signal (z-score),[16],3.54
same,glycan array binding signal (z-score),[17],-0.403
same,glycan array binding signal (z-score),[18],-0.51
same,glycan array binding signal (z-score),[19],1.8
same,glycan array binding signal (z-score),[20],-0.499
same,glycan array binding signal (z-score),[21],-0.412
same,glycan array binding signal (z-score),[22],3.31
same,glycan array binding signal (z-score),[23],3.44
same,glycan array binding signal (z-score),[24],-0.511
same,glycan array binding signal (z-score),[25],-0.478
same,glycan array binding signal (z-score),[26],-0.502
same,glycan array binding signal (z-score),[27],-0.495
same,glycan array binding signal (z-score),[28],-0.495
same,glycan array binding signal (z-score),[29],2.05
same,glycan array binding signal (z-score),[30],-0.478
same,glycan array binding signal (z-score),[31],-0.501
same,glycan array binding signal (z-score),[32],-0.493
same,glycan array binding signal (z-score),[33],-0.517
same,glycan array binding signal (z-score),[34],-0.505
same,glycan array binding signal (z-score),[35],-0.503
same,glycan array binding signal (z-score),[36],-0.467
same,glycan array binding signal (z-score),[37],0.402
same,glycan array binding signal (z-score),[38],-0.516
same,glycan array binding signal (z-score),[39],-0.486
same,glycan array binding signal (z-score),[40],-0.497
same,glycan array binding signal (z-score),[41],-0.504
same,glycan array binding signal (z-score),[42],-0.511
same,glycan array binding signal (z-score),[43],3.2
same,glycan array binding signal (z-score),[44],2.3
same,glycan array binding signal (z-score),[45],3.31
same,glycan array binding signal (z-score),[46],-0.505
same,glycan array binding signal (z-score),[47],-0.466
same,glycan array binding signal (z-score),[48],-0.087
same,glycan array binding signal (z-score),[49],-0.502
same,glycan array binding signal (z-score),[50],2.03
same,glycan array binding signal (z-score),[51],-0.508
same,glycan array binding signal (z-score),[52],-0.507
